Screens from PubChem.
E coli growth-1: reduces bacterial viability in AddAB counter-screen | inhibition, % at 11.9 µM | E. coli V3065 growth, OD600 absorbance, 18 h | hit rate 0.27% among 330,000 | AID 449728;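 active = inhibition above the campaign's mean inhibition across all tested compounds plus 3 SD, cut at about 9.9% in these data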;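 note: uninfected addAB+ strain grown without phage in ampicillin broth; 0% = DMSO wells and 100% = ciprofloxacin 0.95 µg/ml wells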
E coli growth-2: blocks Escherichia coli growth. OD600 absorbance (test concentration not listed). hit rate 0.21% among 330,000. AID 1053175. OD600, 23 h; active compounds read low;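 active = OD600 absorbance below the run mean of sample wells minus 3.6 SD, in any replicate, cut at about 0.56 in these data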
Tat transport: E. coli Tat transport inhibition. inhibition, % at 10 µM. E. coli MC4100 TorA-mCherry Tat export, fluorescence. AID 488895. hit rate 0.036% among 340,000;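 active = mean replicate inhibition at least 50% and at least half of replicates individually reaching 50%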;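 note: exported cargo escapes ClpAP degradation while cytoplasmic cargo is degraded and loses fluorescence; 0% = median of neutral control wells and 100% = median of NaSCN control wells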
AddAB inh: less growth of phage-infected E. coli with AddAB. E. coli expressing H. pylori AddAB, absorbance growth. inhibition, % at 11.9 µM. hit rate 0.29% among 330,000. AID 435030; in the data active = inhibition above about 12%;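 note: 0% = vehicle wells of infected cells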
phage Ecoli inh: E. coli growth loss with phage present. growth absorbance. hit rate 0.26% among 360,000. inhibition, % at 11.9 µM. AID 651602; in the data active = inhibition above about 11%
AddAB conf: growth loss of T4-infected E. coli expressing H. pylori AddAB, confirmed. shares compounds with AddAB inh. hit rate 64% among 880. inhibition, % at 11.9 µM. E. coli V3065 expressing H. pylori AddAB, T4 phage, OD; T4 phage with gene 2 nonsense mutations;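 active = mean inhibition above a set limit taken from the earlier primary screen, cut at about 13% in these data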;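 note: higher means less bacterial growth since AddAB block lets phage replicate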
RecBCD counter: AddAB counter-screen: growth loss of RecBCD+ E. coli infected with mutant T4 phage. shares compounds with AddAB inh. E. coli V66 + mutant T4 phage, OD growth. inhibition, % at 11.9 µM. hit rate 73% among 880. AID 488955;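 active = mean inhibition above the mean of solvent-only control wells plus 3 SD, cut at about 4% in these data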;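 note: optical density read after an 18 h incubation at 37 °C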
bact viab count: counter-screen: bacterial growth inhibition; shares compounds with AddAB inh; bacterial viability, absorbance (AddAB counterscreen); inhibition, % at 11.9 µM; hit rate 35% among 880; AID 488956; in the data active = inhibition above about 25%
* hit, by the source's call; / = no result shown. An excerpt weighted towards active compounds, which were near 0.5% of everything screened.

SMILES	E coli growth-1	E coli growth-2	Tat transport	AddAB inh	phage Ecoli inh	others
COC(=O)C1=C(c2ccc(F)cc2OCc2ccccc2)CC2CCC1N2C(=O)NCc1ccccc1Br (centres undefined)	/	0.73	/	/	/
O=C(Cc1cccs1)N1CCC2(CC1)OCCO2	11*	0.68	-3	8	1
CN(C)C(=S)SSC(=S)N(C)C	-1	0.49*	12	0	5
Cc1ccc(-c2nc(N3CCOCC3)s[n+]2-c2ccccc2)cc1	-2	0.51*	0	-2	2
CCCCCCCCC(=O)NCc1ccc(O)c(OC)c1	100*	0.69	5	98*	1	AddAB conf=0;RecBCD counter=0;bact viab count=-3
CCC(C)NC(=O)CCC(=O)OC1O[C@H]2OC3(C)CC[C@H]4[C@H](C)CCC(C1C)C24OO3 (some centres undefined)	/	0.5*	6	/	9
O=C(Cn1cc(C(=O)c2ccccc2F)c2ccccc21)NCc1ccco1	3	0.66	-4	2	0
COc1ccc(N2C(=O)NC(=O)/C(=C\c3ccc([N+](=O)[O-])s3)C2=O)cc1	2	0.47*	-7	2	3
Oc1c(Cl)c(Cl)c(Cl)c(Cl)c1Cl	11*	0.47	-1	13*	12*	AddAB conf=10;RecBCD counter=17*;bact viab count=10
COC(=O)C1=C(c2cc3ccccc3s2)CC2CCC1N2C(=O)N1CCC(O)CC1 (centres undefined)	/	0.73	/	/	/
CCCNC(=O)N1C2CCC1C(C(=O)OC)=C(c1ccc(C(C)=O)cc1)C2 (centres undefined)	/	0.71	/	/	/
COc1cc2c3c(c1OC)Oc1ccc(cc1)C[C@H]1c4c(cc(OC)c(OC)c4Oc4ccc(cc4)C[C@@H]3N(C)CC2)CCN1C	0	/	54*	3	1
COC(=O)C1=C(c2ccc(Cl)c(C(F)(F)F)c2)CC2CCC1N2C(=O)N1CCOCC1 (centres undefined)	/	0.7	/	/	/
O=C1C=CC(=O)C2C1C1(Cl)C(Cl)=C(Cl)C2(Cl)C1(Cl)Cl (centres undefined)	/	0.51*	-7	/	6
Cc1cc(O)c2c(c1)C(=O)C13C(=C2O)C(=O)[C@H]2[C@@H](O)[C@@H]1[C@H]1[C@H](O)[C@@H]3C(=O)C3=C(O)c4c(O)cc(C)cc4C(=O)C312 (some centres undefined)	76*	0.067*	130*	60*	/	AddAB conf=36*;RecBCD counter=32*;bact viab count=43*
CCCCCCCCCCCCCCCC[N+](C)(C)C	2	0.069*	32	-1	1
COc1cc2c3c(c1OC)Oc1ccc(cc1)CC1c4c(cc(OC)c(OC)c4Oc4ccc(cc4)CC3N(C)CC2)CCN1C (centres undefined)	/	0.69	/	/	/
CN1C(=O)NC(=O)/C(=C\c2ccc([N+](=O)[O-])o2)C1=O	-4	/	0	-2	/
COC(=O)C1=C(c2cc3ccccc3s2)CC2CCC1N2C(=O)NCc1ccc(C(F)(F)F)cc1 (centres undefined)	/	0.74	/	/	/
c1ccc2c[n+](CCCCCCCCCC[n+]3ccc4ccccc4c3)ccc2c1	/	/	/	/	8
CC1CCCN(c2ccc(C(=O)N3CCC4(CC3)OCCO4)cc2[N+](=O)[O-])C1 (centres undefined)	-2	/	12	1	-1
C=C1C(C)C2C(Cc3ccccc3)NC(=O)[C@]23OC(=O)C=CC(O)CCCC(C)CC=CC3C1O (some centres undefined)	/	0.65	/	/	/
c1ccc2c(c1)[IH]c1ccccc1-2	/	/	7	/	101*
COC(=O)C1=C(c2cc3ccccc3o2)CC2CCC1N2C(=O)N1CCCC1 (centres undefined)	/	0.68	/	/	/
CN1C(=O)NC(=O)/C(=C/c2ccc([N+](=O)[O-])o2)C1=O	2	0.3*	/	3	2
N#CC1c2ccccc2-n2nncc2CN1Cc1cc(Cl)cc(Cl)c1 (centres undefined)	/	/	56*	/	4
Oc1cc(Cl)c(Cl)c(Cl)c1	/	0.068*	-13	/	3
